The whole screen tested about 340,000 compounds, of which about 2,100 (0.62%) were called active.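 How the source made its calls: active means first-screen hits whose inhibition reached a set limit at any dose in the follow-up dose series; inconclusive means inhibition above the set first-screen limit but never retested; inactive means the rest.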 Not all results are given here. Measured potencies and affinities stand elsewhere.
target: Rac GTPase-activating protein 1 (Homo sapiens) (UniProt Q9H0H5); assay: MgcRacGAP GTPase-activating activity inhibitors, confirmation, biochemical, ADP Hunter fluorescence, primary and confirmatory (AID 624330); settings: MgcRacGAP-stimulated Rac1 GTP hydrolysis, at 30 µM, stronger effect = higher value, GST-tagged Rac1 F28L mutant substrate;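 further: fluorescence reports GDP produced by GAP-driven GTP hydrolysis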
Sequence (Q9H0H5 whole entry, looked up): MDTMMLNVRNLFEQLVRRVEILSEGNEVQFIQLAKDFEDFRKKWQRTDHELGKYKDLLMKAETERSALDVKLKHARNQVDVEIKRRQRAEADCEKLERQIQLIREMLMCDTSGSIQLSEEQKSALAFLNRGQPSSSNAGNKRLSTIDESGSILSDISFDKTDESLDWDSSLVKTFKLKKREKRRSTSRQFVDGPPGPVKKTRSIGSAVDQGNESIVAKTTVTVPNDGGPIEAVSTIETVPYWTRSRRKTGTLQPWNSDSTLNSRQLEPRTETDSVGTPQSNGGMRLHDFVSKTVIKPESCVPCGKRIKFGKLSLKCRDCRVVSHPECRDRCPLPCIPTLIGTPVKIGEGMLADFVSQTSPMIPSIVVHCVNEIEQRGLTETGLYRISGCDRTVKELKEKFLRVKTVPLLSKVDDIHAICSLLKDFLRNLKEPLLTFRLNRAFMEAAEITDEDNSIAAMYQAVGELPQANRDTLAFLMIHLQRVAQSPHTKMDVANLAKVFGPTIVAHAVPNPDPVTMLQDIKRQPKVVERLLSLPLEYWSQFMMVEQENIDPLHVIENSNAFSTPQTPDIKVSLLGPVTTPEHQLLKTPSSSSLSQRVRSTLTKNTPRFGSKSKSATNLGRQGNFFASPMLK

inhibition, inactive:
CCCNS(=O)(=O)c1ccc(CCC(=O)NCCc2ccc(OC)c(OC)c2)cc1 1.4%
NC(N)=NC1=NC(=O)/C(=C/c2ccccc2-n2cccn2)S1 10.9%
CC1(C)CC(=O)C(C=Nc2ccc(NC3=C(C#N)C(=O)CC(C)(C)C3)cc2)=C(O)C1 7.44%
CC(/C=N/O)Cc1ccc2c(c1)OCO2 (configuration not stated) 2.11%
COc1ccc(C2C(C(=O)NCc3ccco3)c3ccccc3C(=O)N2C)cc1 (configuration not stated) 0.04%
CC1=C(C(=O)N(C)C)CC(CC(=O)NC2CCCC2)C(=O)N1CCC1=CCCCC1 (configuration not stated) 14.5%
O=C(CNC(=O)c1ccccc1Br)N/N=C/c1cccs1 0.32%
CCn1c2ccccc2c2cc(CNCCCN3CCOCC3)ccc21 20.3%
COc1ccc(CNCc2ccc3ccccc3c2)c(OC)c1 28.9%
CCn1c2ccccc2c2cc(CC(N)=O)ccc21 8.07%
COc1cccc(CNCc2ccc(OC)cc2OC)c1 22.9%
CCCC(=O)Nc1ccc2c(c1)c1ccccc1n2CC 10.5%
CCn1c2ccccc2c(=O)c2ccccc21 5.08%
CCn1c2ccccc2c2cc(NC(=O)CC(C)=O)ccc21 8.51%
CCn1c2ccccc2c2cc(NC(C)=O)ccc21 6.13%
CC1=CC(C)(C)NC(=S)N1c1cccc2ccccc12 12.8%
O=C(O)CSc1nnc(Nc2ccccc2)n1-c1ccccc1 1.56%
COc1ccc(/C=C2\SC(=S)N(CC(=O)OCC(=O)Nc3ccc(C)cc3Cl)C2=O)cc1 1.09%
CN1C[C@@H]2[C@@H]3C(=O)N(Cc4ccccc4)C(=O)[C@@H]3[C@](C)(C1=O)N2C(=O)c1ccc(Br)cc1 5.77%
CCC(C(=O)OCC(=O)c1ccc(OC)cc1OC)c1ccccc1 (configuration not stated) 5.77%
COc1ccccc1C(=O)NC(=O)COC(=O)c1nc(Cl)ccc1Cl 8.9%
Cc1cc(F)ccc1S(=O)(=O)N1CCCOC1CNC(=O)C(=O)NCc1ccc2c(c1)OCO2 (configuration not stated) 2.65%
CCOC(=O)c1ccc(NC(=O)CC2OCCN(CC)C2=O)cc1 (configuration not stated) 7.78%
CC(C)C(=O)Nc1cc(S(=O)(=O)Nc2cccc(Cl)c2)ccc1Cl 12.6%
CCCCc1c(C)c(C#N)c2nc3ccccc3n2c1Nc1c(C)n(C)n(-c2ccccc2)c1=O 8.78%
COc1ccc(/C=C/C(=O)OCC(=O)Nc2ccc3c(c2)OCO3)cc1 10.3%
COc1cccc(/C=C/C(=O)OCC(=O)Nc2ccc3c(c2)OCO3)c1 13%
COc1cccc(/C=C/C(=O)OCC(=O)Nc2ccc3c(c2)OCCO3)c1 14.2%
COc1cc(/C=C/C(=O)OCC(=O)Nc2ccc3c(c2)OCCO3)ccc1OCC#N 5.37%
CCOC(=O)CC1C(=O)NCCN1C(=S)NC(=O)c1ccccc1OC (configuration not stated) 3.14%
CCN(CC(=O)Nc1ccc(NC(C)=O)cc1)C(=O)c1cn(-c2ccccc2)nc1-c1cccs1 7.68%
COc1ccc(C)cc1NC(=O)NC1CC(=O)N(c2ccc3c(c2)OCCO3)C1 (configuration not stated) 10.3%
CCOc1ccc(/C=C\C(C)=N\O)cc1 8.33%
CC(/C=C/c1ccccc1)=N/O 4.32%
COc1ccc(Cl)cc1C(=O)NCCN1CCOCC1 3.67%
Cc1cccc(NS(=O)(=O)c2ccc(C)c(C(=O)NCC(c3ccco3)N3CCCCC3)c2)c1 (configuration not stated) 4.69%
CC(=O)c1ccc2c(c1)N(C)c1ccccc1S2 18.2%
C/C(=N\NC(=O)c1ccccc1F)c1cccc(NC(=O)c2ccc(C)cc2)c1 5.2%
CCOC(=O)Nc1ccc2c(c1)N(C(=O)CN(C)C)c1ccccc1S2 -22.2%
C=CC(=O)N1c2ccccc2Sc2ccc(NC(=O)OCC)cc21 6.2%
C/C(=N\Nc1ccc(C(=O)O)cc1)c1ccc(Br)cc1 14%
COc1ccc(/C(C)=N/Nc2ccc(C(=O)O)cc2)cc1OC -0.19%
C/C(=N\NC(=O)c1ccccc1F)c1cccc(NC(=O)c2ccccc2)c1 4.16%
COC(=O)c1ccc2c(c1)NC(=O)c1ccccc1S2 8.59%
Cc1ccc(CN2[C@@H](Cc3ccccc3)C(=O)CS2(=O)=O)cc1 3.43%
O=C(NNC(=O)c1n[nH]c2ccccc12)c1ccccc1 4.79%
CN1CCN(c2cc(C(F)(F)F)nc(-c3ccccn3)n2)CC1 1.81%
C=CCn1c(SCc2ccc(C(=O)OC)cc2)nnc1-c1sc(N)nc1C 3.61%
COc1ccccc1CCNC(=O)NC1CCCCC1 3.38%
Cc1ccccc1N(CC(=O)NCCc1ccccc1)C(=O)c1ccc(N2CCCC2)nc1 -2.74%
COc1cccc(OC)c1C(=O)NC(=S)NCc1cccnc1 6.24%
CCC1CCCCN1C(=O)COc1ccc2c(c1)OCO2 (configuration not stated) 2.24%
Cc1ccc(C(=O)c2c3ccc([N+](=O)[O-])cc3[n+]([O-])n2CCCN)cc1 8.83%
CC(=O)Nc1cccc(/C(C)=N/NC(=O)c2ccc(O)cc2)c1 0.87%
C/C(=N\NC(=O)c1ccc(O)cc1)c1cccc(NC(=O)c2ccc(Cl)cc2)c1 8.52%
Cc1cccc(C(=O)Nc2cccc(C(=O)N3CCOCC3)c2)c1 -5.11%
COCCNC(=S)Nc1cc(OC)c(NC(=O)c2ccco2)cc1OC 3.43%
COCCNC(=S)Nc1cc2oc3ccccc3c2cc1OC 17.8%
CC(=O)N1CCc2c(sc(NC(=O)Cc3ccc(C)cc3C)c2C#N)C1 -2.35%
COc1ccc(/C=N/NC(=O)c2nc(-c3ccccc3)cc(-c3ccccc3)n2)cc1OC 11.2%
Cc1nn(-c2ccccc2)c(C)c1-c1cc(C(=O)N/N=C/c2ccc(O)cc2)[nH]n1 19.3%
Cc1cccc(-n2cnc(C(=O)N/N=C/c3ccccc3)c2)n1 6.69%
COc1ccc(/C=N/NC(=O)c2nc(-c3ccccc3)cc(-c3ccccc3)n2)cc1O 24.5%
COc1ccc(/C=N/NC(=O)c2nc(-c3ccccc3)n(-c3ccccc3)n2)cc1 -5.29%
Cc1cccc(-n2cnc(C(=O)N/N=C\c3ccc(Br)cc3)c2)n1 12.1%
Cc1cc(C(=O)N/N=C/c2c(C)nn(-c3ccccc3)c2C)n[nH]1 -3.78%
COc1ccc(/C=N/NC(=O)c2nc(-c3ccccc3)n(-c3ccccc3)n2)cc1OC 6.46%
O=C1CCC2(CC1)NC(=O)N(c1ccccc1)N2 -10.2%
O=C1CNC(=S)N1CCOc1ccccc1 -1.2%
COc1ccc(S(=O)(=O)Nc2cc(C(=O)NCCC(C)C)ccc2N2CCOCC2)cc1 -3.38%
CCOc1ccc(-c2cc(C(=O)N3CCCC3)c3ccccc3n2)cc1 1.87%
CCOC(=O)COc1ccccc1-c1ccno1 5.09%
COc1ccc(S(=O)(=O)Cc2ccc(C(=O)NCC(OC)OC)o2)cc1 5.28%
CCC1C(=O)NCCN1C(=O)c1cc(COc2cc(C)ccc2C)on1 (configuration not stated) 13.8%
O=C(NCc1cccnc1)c1ccccn1 3.14%
O=C(Nc1cnccn1)Nc1ccc(Cl)cc1Cl -2.37%
O=C(CCc1c[nH]c2ccccc12)NCCc1ccccc1 7.24%
O=C(CCc1c[nH]c2ccccc12)NCCc1ccc(Cl)cc1 6.06%
Cc1ccc(NC(=O)C(OC(=O)c2cnc(C)cn2)c2ccccc2)c([N+](=O)[O-])c1 (configuration not stated) 4.33%
O=C(COc1ccc2cc(Br)ccc2c1)N1CCCC1 8.08%
COc1ccc(-c2[nH]ncc2-c2csc(C)n2)c(O)c1 13.3%
Cc1[nH]nc(-c2ccc(O)c(C)c2O)c1Oc1ccccc1 18.4%
CCCOC(=O)c1ccc(Oc2c(-c3ccc(O)cc3O)n[nH]c2C)cc1 19.3%
CCOc1ccc(-c2n[nH]c(C)c2Oc2ccc(OC)cc2)c(O)c1 11%
O=S(=O)(N/N=C\c1ccccc1O)c1ccc(Cl)cc1 6.73%
O=C1CC(C(=O)Nc2ccc(Cl)cc2)S/C(=N\N=C\c2ccco2)N1 (configuration not stated) 10.6%
COc1ccc(Nc2ccnc3ccccc23)cc1 3.59%
c1ccc(CCNc2ccnc3cc4ccccc4cc23)cc1 13.8%
COCCN1C(=O)N(c2ccccc2)C(=O)C1CC(=O)Nc1cc(OC)cc(OC)c1 (configuration not stated) -13.2%
COC(=O)C(Cc1cncn1COCc1ccccc1)NC(=O)OC(C)(C)C (configuration not stated) 4.31%
c1ccc(CN2CCN(c3ncnc4c3[nH]c3ccccc34)CC2)cc1 20.2%
Cc1ccc2[nH]c3c(N4CCN(Cc5ccccc5)CC4)ncnc3c2c1 22.2%
O=C(CCCc1ccccc1)Nc1ccnn1C1CCN(Cc2ccccc2F)CC1 7.8%
Cc1occc1C(=O)NNC(=O)C1CCCC1 0.63%
COc1ccc(CN2CCOCC2)cc1OC 11.6%
CNC(=O)NC(=O)C(C)N1CCN(C/C=C/c2ccccc2)CC1 (configuration not stated) -5.37%
COc1cccc(CN2CCSCC2)c1 16.8%
COc1ccc(N2CCN(C(C)C(=O)N(C)Cc3ccccc3)CC2)cc1 (configuration not stated) 11%
COc1ccc(CN2CCN(C)CC2)cc1OCc1ccccc1 8.63%
COc1ccc(CN2CCN(C(=O)c3cccc4ccccc34)CC2)cc1OC 30.3%
COc1cc(OC)cc(C(=O)N2CCN(Cc3cccc(F)c3)CC2)c1 27.4%
COc1ccc(CN2CCC(Cc3ccccc3)CC2)cc1OC 29.4%

— PubChem BioAssay AID624330 (Southern Research Specialized Biocontainment Screening …, 2012)
